Measurements published in PubChem BioAssay.
Activity calls are given as the source filed them. Unless noted, no rule for the calls is given here.

Tests used:
[1] = HepG2 liver cancer cell viability effects, profiling panel, resazurin fluorescence, 24 h, PK04 Diversity Set (AID 1172); conditions: higher = more signal; also: test concentration not given here
[2] = basal S. cerevisiae growth modulation, no modifier, primary screen, OD600, strain BY4716, 24 h, basal condition (AID 1173); conditions: OD600, 24 h, higher = more signal, called active from +8 up or from −8 down
[3] = MM1S myeloma cell viability, profiling panel, resazurin fluorescence, basal, 24 h, PK04 Diversity Set (AID 1174); conditions: higher = more signal, called active from +8 up or from −8 down;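 also: MM1S multiple myeloma cell line; test concentration not given here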
[4] = target: Dihydroorotate dehydrogenase (quinone), mitochondrial (Plasmodium falciparum (isolate 3D7)) (UniProt Q08210); test: PfDHODH enzyme inhibitors, primary screen, biochemical, C-terminal His tag, absorbance 600 nm (AID 1175); conditions: DCIP absorbance 600 nm, higher = more signal, called active from +8 up or from −8 down;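 also: recombinant parasite enzyme with a five histidine tag at its C terminus; test concentration not given here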
Sequence of Dihydroorotate dehydrogenase (quinone), mitochondrial (Plasmodium falciparum (isolate 3D7)) (Q08210 whole entry, looked up): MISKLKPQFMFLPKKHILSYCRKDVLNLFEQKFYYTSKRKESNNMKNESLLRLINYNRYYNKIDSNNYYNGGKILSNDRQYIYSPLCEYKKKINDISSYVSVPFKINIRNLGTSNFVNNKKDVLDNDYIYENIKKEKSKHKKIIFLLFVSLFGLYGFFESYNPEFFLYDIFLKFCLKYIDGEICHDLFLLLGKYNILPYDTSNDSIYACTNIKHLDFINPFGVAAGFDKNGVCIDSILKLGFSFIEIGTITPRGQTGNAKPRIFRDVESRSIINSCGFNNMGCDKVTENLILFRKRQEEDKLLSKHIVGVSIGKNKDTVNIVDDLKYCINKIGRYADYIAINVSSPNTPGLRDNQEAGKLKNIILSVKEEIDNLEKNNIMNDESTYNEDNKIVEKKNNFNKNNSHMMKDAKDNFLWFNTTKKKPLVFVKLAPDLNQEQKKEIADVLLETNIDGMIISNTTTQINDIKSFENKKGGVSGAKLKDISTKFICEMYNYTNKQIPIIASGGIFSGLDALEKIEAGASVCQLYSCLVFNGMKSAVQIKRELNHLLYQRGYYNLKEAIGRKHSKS

[5] = P. aeruginosa biofilm formation inhibitors, primary screen, strain PAO1, LB-PBS medium, absorbance 600 nm (AID 1176); also: test concentration not given here; conditions: P. aeruginosa PAO1 growth/biofilm, A600, 12 h; higher = more signal
[6] = S. cerevisiae RM11-1a growth modifiers, primary screen, strain RM11-1a, OD600, basal, 24 h (AID 1177); conditions: OD600, 24 h, higher = more signal, called active from +8 up or from −8 down;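 also: cultures grown under basal conditions with no added stressor; test concentration not given here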
[7] = E. coli acrAB mutant growth effects, primary screen, E. coli filamentation inducers, strain DRC39, OD650, 24 h (AID 1178); conditions: higher = more signal, called active from +8 up or from −8 down;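 also: growth measured as culture turbidity by optical density at 650 nm; test concentration not given here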
[8] = E. coli acrAB mutant growth effects, primary screen, E. coli filamentation inducers, strain DRC39, OD650, 48 h (AID 1179);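 also: screen aims at cell division blockers that make cells filament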; conditions: E. coli DRC39 delta-acrAB growth, higher = more signal, called active from +8 up or from −8 down
[9] = RPMI8226 myeloma cell viability, profiling panel, resazurin fluorescence, basal, 24 h, PK04 Diversity Set (AID 1180); conditions: higher = more signal;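 also: RPMI8826 multiple myeloma cell line at 5000 cells per well; test concentration not given here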
[10] = target: E3 ubiquitin-protein ligase XIAP (Homo sapiens) (UniProt P98170); test: XIAP binders, primary screen, biophysical, small-molecule microarray, fluorescence 635 nm (AID 1181); conditions: small-molecule microarray binding, higher = more signal;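 also: score merges 667 nm emission and signal to noise over triplicate slides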
Sequence of E3 ubiquitin-protein ligase XIAP (Homo sapiens) (P98170 whole entry, looked up): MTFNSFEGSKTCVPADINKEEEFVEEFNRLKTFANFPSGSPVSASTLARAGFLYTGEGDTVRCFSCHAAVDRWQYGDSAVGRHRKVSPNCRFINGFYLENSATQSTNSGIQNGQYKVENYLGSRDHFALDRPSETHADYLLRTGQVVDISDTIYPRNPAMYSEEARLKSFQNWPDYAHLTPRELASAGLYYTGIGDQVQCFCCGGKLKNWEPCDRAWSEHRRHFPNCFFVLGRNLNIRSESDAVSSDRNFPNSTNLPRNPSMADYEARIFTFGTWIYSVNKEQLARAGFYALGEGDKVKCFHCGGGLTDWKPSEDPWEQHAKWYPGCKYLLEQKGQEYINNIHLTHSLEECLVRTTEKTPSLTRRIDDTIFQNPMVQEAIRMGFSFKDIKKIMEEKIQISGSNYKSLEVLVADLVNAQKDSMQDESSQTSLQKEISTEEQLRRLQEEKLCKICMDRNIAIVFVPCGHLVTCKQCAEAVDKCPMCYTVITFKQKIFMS

SMILES	z-score [1]	z-score [2]	z-score [3]	composite z-score [4]	z-score [5]	z-score [6]	z-score [7]	z-score [8]	z-score [9]	composite z-score [10]
CCOC(=O)C1=CCC(c2cc3ccccc3[nH]2)N(S(=O)(=O)c2ccccc2[N+](=O)[O-])C1 (stereo not given)	-0.0211	1.08 (inactive)	-1.08 (inactive)	-0.242 (inactive)	0.546 (inactive)	-0.16 (inactive)	-0.591 (inactive)	0.158 (inactive)	-1.62	-0.014
COC(=O)[C@@]1(Cc2ccccc2)[C@@H]2[C@@H](CC(=O)[C@H]2CC(=O)C(=O)N(C)C)CN1C(=O)c1ccccc1	0.166	1.55 (inactive)	-1.18 (inactive)	0.823 (inactive)	0.535 (inactive)	1.02 (inactive)	-0.49 (inactive)	-0.0021 (inactive)	-0.0757	0.0464
COCCOC(=O)N1C(=O)[C@@]2(c3cc(C#Cc4ccc(OC)cc4)ccc31)[C@H](C(=O)N1CCCCCCC1)[C@H]1C(=O)O[C@H](c3ccccc3)[C@H](c3ccccc3)N1[C@@H]2c1ccccc1OCCO	-0.107	1.88 (inactive)	-0.0216 (inactive)	-0.267 (inactive)	2.36 (inactive)	3.2 (inactive)	-0.609 (inactive)	-0.399 (inactive)	-0.429	0.89
COc1ccc([Si](C)(C)[C@@H]2[C@@H](CC(=O)N(CCO)Cc3ccccc3)O[C@]3(C(=O)N(Cc4ccc(N5CCC5=O)cc4)c4ccccc43)[C@H]2C)cc1	0.278	0.144 (inactive)	-0.604 (inactive)	-1.44 (inactive)	1.2 (inactive)	0.67 (inactive)	0.505 (inactive)	0.358 (inactive)	-1.66	-0.0151
CN1C(=O)C2C=CC(C(O)c3ccc(-c4ccccc4)s3)N(Nc3ccccc3)C2C1=O (stereo not given)	-0.208	-1.02 (inactive)	-1.03 (inactive)	0.71 (inactive)	1.6 (inactive)	0.0727 (inactive)	0.243 (inactive)	-0.0198 (inactive)	-0.985	0.148
COCCOC(=O)N1C(=O)[C@@]2(c3cc(C#CCCO)ccc31)[C@H](c1ccccc1OCCO)N1[C@H](c3ccccc3)[C@H](c3ccccc3)OC(=O)[C@H]1[C@@H]2C(=O)N1CCc2cc(OC)c(OC)cc2C1	-0.321	1.39 (inactive)	0.248 (inactive)	0.725 (inactive)	1.26 (inactive)	2 (inactive)	0.0965 (inactive)	0.963 (inactive)	1.19	0.132
NCCCC[C@@H]1NC(=O)[C@H]2C[C@@H](C(=O)NCc3ccc(F)cc3)[C@@H](c3cccc(OCCO)c3)N2C1=O	-1.49	-0.956 (inactive)	0.646 (inactive)	0.22 (inactive)	0.379 (inactive)	1.57 (inactive)	0.71 (inactive)	0.896 (inactive)	1.04	-0.271
